Test results taken from PubChem BioAssay (Tox21).
Unmarked numbers belong to inactive results. Records with an inconclusive call do not appear. Entries that show only a call come without a potency. Activity calls are given as the source filed them. Unless noted, calls follow the shape of the dose curve; as a rule, active = well fitted curve in the direction sought with a large enough effect in the repeat runs; inconclusive = weak or mixed curves; inactive = no such curve, though single readings can be large; an effect the other way counts as inactive or inconclusive.

Experiments:
[1] = Caspase-3/7 induction in HepG2 cells by small molecules, qHTS assay (AID 1346978); also: nearly all actives have a fitted effect of over 15% in size
How it was run: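 Wild-type HepG2 cells, 2,000/well, settled 5 hr at 37 C and 5% CO2, then compound-treated for 17 hr; caspase-3/7 activity read by luminescent Caspase-Glo 3/7 after 30 min at room temperature.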

[2] = Caspase-3/7 induction in CHO-K1 cells by small molecules, qHTS cell viability counter screen (AID 1346979); also: nearly all actives have a fitted effect of over 35% in size
How it was run: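 Wild-type CHO-K1 cells (1,500/well) treated with compound after 5 h plating; after 16 h at 37C, viability read as CellTiter-Fluor fluorescence following 1 h reagent incubation, in the same wells as the caspase read.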

[3] = Caspase-3/7 induction in CHO-K1 cells by small molecules, qHTS assay (AID 1346980); also: nearly all actives have a fitted effect of over 15% in size
How it was run: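 Wild-type CHO-K1 cells exposed to compounds for 17hr at 37 C, 5% CO2. Caspase-3/7 activity then measured by Caspase-Glo 3/7 luminescence after 30min at room temperature.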

[4] = Caspase-3/7 induction in HepG2 cells by small molecules, qHTS cell viability counter screen (AID 1346981); also: nearly all actives have a fitted effect of over 30% in size
How it was run: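 Wild-type HepG2 cells (2,000/well) were allowed to settle for 5 hr at 37 C, 5% CO2, then dosed with compounds in DMSO by pin transfer. After 16 hr at 37 C, CellTiter-Fluor was added and fluorescence read 1 hr later.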

[5] = target: Nuclear receptor subfamily 1 group I member 2 (Homo sapiens) (UniProt O75469); experiment: Human pregnane X receptor (PXR) small molecule agonists, qHTS assay (AID 1346982); also: nearly all actives have a fitted effect of over 35% in size
How it was run: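 PXR-Luc HepG2 cells (CYP3A4 promoter-driven luciferase) were seeded in medium with 5% charcoal-stripped FBS, left 5 hr at 37 C, then exposed to compounds in DMSO for 24 hr. Luminescence was read after ONE-Glo addition.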

[6] = target: Acetylcholinesterase (Homo sapiens) (UniProt P22303); experiment: Acetylcholinesterase (AChE) small molecule antagonists: colormetric cell-based qHTS assay (AID 1347395; calls by dose curve; also: nearly all actives have a fitted effect of over 30% in size)
How it was run: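 SH-SY5Y cells attached overnight, exposed to compound 30 min at 37 C, then given DTNB/acetylthiocholine; after 90 min at 37 C, colorimetric thiocholine read gives cellular AChE activity.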

[7] = target: Acetylcholinesterase (Homo sapiens) (UniProt P22303); experiment: Acetylcholinesterase (AChE) small molecule antagonists: enzyme-based qHTS assay (AID 1347397; calls by dose curve; also: nearly all actives have a fitted effect of over 55% in size); conditions: Potency: AChE enzyme activity inhibition
How it was run: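 Recombinant human AChE (50 mU/mL) preincubated with compound 30 min at room temperature; acetylthiocholine plus DTNB then added, and thiocholine formation read colorimetrically after 10 min at room temperature. DMSO served as vehicle control.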

[8] = target: Acetylcholinesterase (Homo sapiens) (UniProt P22303); experiment: Acetylcholinesterase (AChE) small molecule antagonists: fluorescence cell-based qHTS assay (AID 1347398; calls by dose curve; also: nearly all actives have a fitted effect of over 50% in size); conditions: Potency: AChE activity
How it was run: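 SH-SY5Y cells (2000/well), attached overnight, incubated with compound 30 min at 37 C. Acetylthiocholine plus Thiolite Green then added for 40 min at room temperature. Thiocholine fluorescence (Ex/Em 490/520 nm) reports cellular AChE activity.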

[9] = target: Acetylcholinesterase (Homo sapiens) (UniProt P22303); experiment: Acetylcholinesterase (AChE) small molecule antagonists: enzyme-based qHTS assay with human liver microsomes (AID 1347399; calls by dose curve; also: nearly all actives have a fitted effect of over 60% in size); conditions: Potency: qHTS inhibition
How it was run: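 Recombinant human AChE (50 mU/mL in the enzyme mix) and human liver microsomes (0.25 mg/mL final) were preincubated with compound and NADPH (0.25 mg/mL final) for 30 min at 37 C. Acetylthiocholine/DTNB was then added; thiocholine was read colorimetrically after 10 min at room temperature.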

[10] = target: Cytochrome P450 2D6 (Homo sapiens) (UniProt P10635); experiment: Cytochrome P450 Family 2 Subfamily D Member 6 (CYP2D6) small molecule antagonists: luciferase reporter qHTS assay (AID 1671196); also: nearly all actives have a fitted effect of over 50% in size
How it was run: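 CYP2D6 enzyme–substrate mix was held with compound for 10 min at room temperature, then NADPH regeneration solution was added and the reaction ran 1 h at room temperature. Luciferin product was detected by luminescence after 20 min with detection reagent.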

[11] = target: Cytochrome P450 2C19 (Homo sapiens) (UniProt P33261); experiment: Cytochrome P450 Family 2 Subfamily C Member 19 (CYP2C19) small molecule antagonists: luciferase reporter qHTS assay (AID 1671197); also: nearly all actives have a fitted effect of over 65% in size
How it was run: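 Relative luminescence units recorded 20 min after the detection reagent stopped a 1 h, 37C CYP2C19 reaction on proluciferin substrate, which was started by NADPH regeneration following 10 min room-temperature compound preincubation; ketoconazole positive control.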

[12] = target: Cytochrome P450 2C9 (Homo sapiens) (UniProt P11712); experiment: Cytochrome P450 Family 2 Subfamily C Member 9 (CYP2C9) small molecule antagonists: luciferase reporter qHTS assay (AID 1671198); also: nearly all actives have a fitted effect of over 50% in size
How it was run: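 P450-Glo proluciferin substrate with CYP2C9 enzyme; 10 min RT preincubation, then NADPH regeneration 1 h at 37C; luciferin detection reagent 20 min RT, luminescence in relative luminescence units.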

[13] = target: Cytochrome P450 1A2 (Homo sapiens) (UniProt P05177); experiment: Cytochrome P450 Family 1 Subfamily A Member 2 (CYP1A2) small molecule antagonists: luciferase reporter qHTS assay (AID 1671199); also: nearly all actives have a fitted effect of over 50% in size
How it was run: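 Human CYP1A2 activity measured with a P450-Glo proluciferin substrate; compounds in DMSO preincubated 10 min at room temperature with enzyme-substrate mix, then NADPH regeneration system added for 1 h. Luciferin detection reagent, 20 min, luminescence read.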

[14] = target: Voltage-gated inwardly rectifying potassium channel KCNH2 (Homo sapiens) (UniProt Q12809); experiment: Human Ether-a-go-go-Related Gene (hERG) channel small molecule antagonists: fluorescence cell-based qHTS assay (AID 1671200); also: nearly all actives have a fitted effect of over 50% in size
How it was run: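 hERG-U2OS cells plated overnight at 37 C, loaded with FluxOR II dye 1 h at RT in dark; after 10 min, thallium stimulus added. Fluorescence (480/540 nm) read kinetically for 2 min at 1 s intervals.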

[15] = target: Cytochrome P450 3A4 (Homo sapiens) (UniProt P08684); experiment: Cytochrome P450 Family 3 Subfamily A Member 4 (CYP3A4) small molecule antagonists: luciferase reporter qHTS assay (AID 1671201); also: nearly all actives have a fitted effect of over 50% in size
How it was run: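 P450-Glo CYP3A4 luminescent assay: compounds preincubated 10 min at room temperature with enzyme and proluciferin substrate, NADPH regeneration added, 1 h room-temperature reaction, stopped with luciferin detection reagent; luminescence read after 20 min. Ketoconazole positive control.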
Potency is read from the fitted curve at half-maximal effect.

Voltage-gated inwardly rectifying potassium channel KCNH2 (Homo sapiens), sequence (Q12809 whole entry, looked up): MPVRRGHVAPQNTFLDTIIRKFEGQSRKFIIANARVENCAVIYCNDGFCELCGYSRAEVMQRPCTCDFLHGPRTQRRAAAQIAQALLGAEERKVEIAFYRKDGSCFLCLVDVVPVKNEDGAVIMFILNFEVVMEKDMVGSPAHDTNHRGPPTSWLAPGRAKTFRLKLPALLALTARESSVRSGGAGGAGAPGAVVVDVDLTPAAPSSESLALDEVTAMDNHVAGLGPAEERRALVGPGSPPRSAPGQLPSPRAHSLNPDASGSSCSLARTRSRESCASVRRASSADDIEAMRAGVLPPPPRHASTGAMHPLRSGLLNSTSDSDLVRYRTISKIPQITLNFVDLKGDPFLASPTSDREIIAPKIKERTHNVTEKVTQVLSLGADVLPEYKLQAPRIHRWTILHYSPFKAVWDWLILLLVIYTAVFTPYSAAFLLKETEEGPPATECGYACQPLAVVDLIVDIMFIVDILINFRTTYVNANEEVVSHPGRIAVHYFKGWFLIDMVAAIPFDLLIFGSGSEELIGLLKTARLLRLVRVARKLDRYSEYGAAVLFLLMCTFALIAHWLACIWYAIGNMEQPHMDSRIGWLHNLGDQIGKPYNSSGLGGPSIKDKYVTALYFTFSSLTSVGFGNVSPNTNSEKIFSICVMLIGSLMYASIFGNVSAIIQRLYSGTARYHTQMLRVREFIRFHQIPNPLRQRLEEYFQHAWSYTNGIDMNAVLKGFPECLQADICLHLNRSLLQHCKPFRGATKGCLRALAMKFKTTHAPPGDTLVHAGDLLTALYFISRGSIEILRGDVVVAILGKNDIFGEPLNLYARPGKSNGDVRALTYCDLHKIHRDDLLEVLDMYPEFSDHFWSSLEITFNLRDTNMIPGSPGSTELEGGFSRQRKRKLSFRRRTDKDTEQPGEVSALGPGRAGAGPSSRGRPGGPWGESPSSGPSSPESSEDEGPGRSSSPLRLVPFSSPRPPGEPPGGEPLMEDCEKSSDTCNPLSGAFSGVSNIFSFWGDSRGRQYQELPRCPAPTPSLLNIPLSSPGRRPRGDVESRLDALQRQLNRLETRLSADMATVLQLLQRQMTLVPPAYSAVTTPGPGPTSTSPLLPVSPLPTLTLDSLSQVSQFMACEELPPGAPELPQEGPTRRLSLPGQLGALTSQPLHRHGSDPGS
Acetylcholinesterase (Homo sapiens), sequence (P22303 whole entry, looked up): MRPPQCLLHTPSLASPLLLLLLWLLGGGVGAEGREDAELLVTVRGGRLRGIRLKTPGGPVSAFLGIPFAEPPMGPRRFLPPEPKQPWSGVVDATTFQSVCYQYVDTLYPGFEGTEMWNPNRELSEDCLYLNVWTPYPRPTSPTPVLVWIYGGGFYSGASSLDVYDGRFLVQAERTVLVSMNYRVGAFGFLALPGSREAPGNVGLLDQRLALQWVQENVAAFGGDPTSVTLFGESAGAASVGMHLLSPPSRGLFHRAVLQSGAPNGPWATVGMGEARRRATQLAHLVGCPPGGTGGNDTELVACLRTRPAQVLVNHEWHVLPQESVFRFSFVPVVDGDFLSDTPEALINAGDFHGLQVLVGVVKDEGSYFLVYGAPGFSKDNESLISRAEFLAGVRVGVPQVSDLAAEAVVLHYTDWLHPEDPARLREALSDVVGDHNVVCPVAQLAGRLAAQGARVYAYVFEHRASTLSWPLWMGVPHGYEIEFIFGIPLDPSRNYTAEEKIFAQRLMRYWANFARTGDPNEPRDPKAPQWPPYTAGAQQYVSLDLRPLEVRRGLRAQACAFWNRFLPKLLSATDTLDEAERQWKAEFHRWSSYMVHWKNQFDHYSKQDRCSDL
Cytochrome P450 2D6 (Homo sapiens), sequence (P10635 whole entry, looked up): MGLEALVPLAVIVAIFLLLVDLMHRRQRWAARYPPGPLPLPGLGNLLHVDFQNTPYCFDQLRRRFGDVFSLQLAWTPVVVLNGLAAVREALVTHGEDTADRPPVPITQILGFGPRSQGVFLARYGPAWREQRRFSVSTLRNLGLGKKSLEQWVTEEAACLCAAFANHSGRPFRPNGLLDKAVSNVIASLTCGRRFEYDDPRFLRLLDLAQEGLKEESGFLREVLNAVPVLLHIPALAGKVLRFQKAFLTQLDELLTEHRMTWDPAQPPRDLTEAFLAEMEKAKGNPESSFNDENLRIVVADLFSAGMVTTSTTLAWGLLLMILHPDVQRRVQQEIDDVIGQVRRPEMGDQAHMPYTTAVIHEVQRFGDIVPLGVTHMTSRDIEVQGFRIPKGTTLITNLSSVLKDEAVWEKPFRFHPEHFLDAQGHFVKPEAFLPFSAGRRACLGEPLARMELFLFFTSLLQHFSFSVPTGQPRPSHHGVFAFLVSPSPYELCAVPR
Cytochrome P450 3A4 (Homo sapiens), sequence (P08684 whole entry, looked up): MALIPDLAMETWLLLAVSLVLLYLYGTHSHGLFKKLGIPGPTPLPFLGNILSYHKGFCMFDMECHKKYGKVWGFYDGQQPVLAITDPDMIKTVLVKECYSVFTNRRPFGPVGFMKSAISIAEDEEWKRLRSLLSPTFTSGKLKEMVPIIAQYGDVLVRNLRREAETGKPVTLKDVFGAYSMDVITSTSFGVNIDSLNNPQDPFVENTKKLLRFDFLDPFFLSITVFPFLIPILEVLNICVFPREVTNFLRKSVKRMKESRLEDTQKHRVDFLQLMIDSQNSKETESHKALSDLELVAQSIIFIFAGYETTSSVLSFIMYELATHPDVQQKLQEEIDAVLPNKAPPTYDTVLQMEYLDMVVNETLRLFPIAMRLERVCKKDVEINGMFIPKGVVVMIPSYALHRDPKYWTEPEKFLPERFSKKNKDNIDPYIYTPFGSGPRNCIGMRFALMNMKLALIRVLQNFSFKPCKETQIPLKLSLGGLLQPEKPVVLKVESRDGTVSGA
Cytochrome P450 2C9 (Homo sapiens), sequence (P11712 whole entry, looked up): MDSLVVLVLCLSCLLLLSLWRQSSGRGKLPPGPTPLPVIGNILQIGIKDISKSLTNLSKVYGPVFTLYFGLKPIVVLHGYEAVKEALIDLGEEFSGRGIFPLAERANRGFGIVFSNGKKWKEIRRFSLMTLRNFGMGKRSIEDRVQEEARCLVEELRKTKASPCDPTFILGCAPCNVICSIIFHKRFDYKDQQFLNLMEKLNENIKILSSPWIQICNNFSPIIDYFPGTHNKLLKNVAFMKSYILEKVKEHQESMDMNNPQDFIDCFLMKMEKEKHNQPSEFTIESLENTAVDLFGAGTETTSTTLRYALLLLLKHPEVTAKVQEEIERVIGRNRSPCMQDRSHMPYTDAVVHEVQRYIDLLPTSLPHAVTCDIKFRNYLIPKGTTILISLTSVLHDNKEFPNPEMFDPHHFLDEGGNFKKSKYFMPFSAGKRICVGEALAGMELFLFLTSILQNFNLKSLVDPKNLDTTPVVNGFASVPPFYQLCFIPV
Cytochrome P450 1A2 (Homo sapiens), sequence (P05177 whole entry, looked up): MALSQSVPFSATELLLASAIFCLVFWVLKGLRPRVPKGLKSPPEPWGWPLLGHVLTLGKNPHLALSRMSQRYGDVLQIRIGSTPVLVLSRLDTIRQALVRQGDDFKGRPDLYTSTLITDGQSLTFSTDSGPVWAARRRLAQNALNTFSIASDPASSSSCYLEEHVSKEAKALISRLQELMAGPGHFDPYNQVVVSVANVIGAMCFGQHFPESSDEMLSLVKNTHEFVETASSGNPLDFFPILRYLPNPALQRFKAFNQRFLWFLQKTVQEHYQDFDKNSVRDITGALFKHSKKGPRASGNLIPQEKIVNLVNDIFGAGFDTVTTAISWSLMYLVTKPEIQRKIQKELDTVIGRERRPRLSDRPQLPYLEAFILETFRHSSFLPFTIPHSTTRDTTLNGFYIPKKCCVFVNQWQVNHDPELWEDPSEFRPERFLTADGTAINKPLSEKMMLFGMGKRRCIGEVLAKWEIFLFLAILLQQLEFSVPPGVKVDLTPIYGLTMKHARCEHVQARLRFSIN
Nuclear receptor subfamily 1 group I member 2 (Homo sapiens), sequence (O75469 whole entry, looked up): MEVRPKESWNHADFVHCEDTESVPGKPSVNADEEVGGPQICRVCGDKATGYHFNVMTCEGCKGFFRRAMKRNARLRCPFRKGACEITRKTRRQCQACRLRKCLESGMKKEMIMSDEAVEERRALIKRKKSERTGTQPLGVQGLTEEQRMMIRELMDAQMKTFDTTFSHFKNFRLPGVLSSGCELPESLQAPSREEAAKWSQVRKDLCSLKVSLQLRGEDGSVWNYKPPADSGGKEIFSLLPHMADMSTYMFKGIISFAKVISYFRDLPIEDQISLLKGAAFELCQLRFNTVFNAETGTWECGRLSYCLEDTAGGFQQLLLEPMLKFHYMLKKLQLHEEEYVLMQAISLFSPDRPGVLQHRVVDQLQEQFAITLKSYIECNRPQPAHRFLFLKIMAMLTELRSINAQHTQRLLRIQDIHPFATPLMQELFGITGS
Cytochrome P450 2C19 (Homo sapiens), sequence (P33261 whole entry, looked up): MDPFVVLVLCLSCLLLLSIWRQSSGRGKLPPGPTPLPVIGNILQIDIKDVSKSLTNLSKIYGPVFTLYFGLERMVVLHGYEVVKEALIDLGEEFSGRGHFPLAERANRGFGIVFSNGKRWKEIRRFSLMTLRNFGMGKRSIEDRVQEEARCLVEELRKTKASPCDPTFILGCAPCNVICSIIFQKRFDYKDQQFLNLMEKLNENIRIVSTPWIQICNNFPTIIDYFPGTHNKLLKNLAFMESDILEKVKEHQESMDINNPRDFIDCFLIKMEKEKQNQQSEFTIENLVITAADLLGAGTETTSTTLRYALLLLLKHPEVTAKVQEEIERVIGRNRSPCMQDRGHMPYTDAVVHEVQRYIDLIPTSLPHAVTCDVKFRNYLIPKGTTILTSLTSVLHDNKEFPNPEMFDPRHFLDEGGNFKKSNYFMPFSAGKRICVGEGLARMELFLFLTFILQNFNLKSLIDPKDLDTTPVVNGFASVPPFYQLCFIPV

| Structure (SMILES) | Potency [1] | Potency [2] | Potency [3] | Potency [4] | Potency [5] | Potency [6] | Potency [7] | Potency [8] | Potency [9] | Potency [10] | Potency [11] | Potency [12] | Potency [13] | Potency [14] | Potency [15] |
| --- | --- | --- | --- | --- | --- | --- | --- | --- | --- | --- | --- | --- | --- | --- | --- |
| C=COCCCl | inactive | inactive | inactive | inactive | inactive | inactive | inactive | inactive | inactive | inactive | inactive | inactive | inactive | inactive | inactive |
| CCOP(=S)(OCC)SCS(=O)(=O)CC | inactive | inactive | inactive | inactive | inactive | 1.59 µM (active) | 7.1 µM (active) | 2.52 µM (active) | 12.6 µM (active) | 39.9 µM (active) | 5.64 µM (active) |  |  | inactive | 7.96 µM (active) |
| O=c1ssc(Cl)c1Cl | inactive | 27.3 µM (active) | inactive | inactive | 27.3 µM (active) | inactive | inactive | inactive | inactive | 63.3 µM (active) |  | 39.9 µM (active) | 35.6 µM (active) | 49 µM (active) | 63.3 µM (active) |
| BrCC(Br)c1ccccc1 (stereo unspecified) | inactive | inactive | inactive | inactive | inactive | inactive | inactive | inactive | inactive | 12.6 µM (active) |  |  |  | inactive | inactive |
| CCCN(CCC)c1c([N+](=O)[O-])cc(S(N)(=O)=O)cc1[N+](=O)[O-] | 57.2 µM (active) | 50.1 µM (active) | 58.8 µM (active) | 57.7 µM (active) | 3.67 µM (active) |  | inactive |  | inactive | 62.7 µM (active) | 37.9 µM (active) |  | 51.2 µM (active) |  | 21.3 µM (active) |
| CC(C)(COCC1CO1)COCC1CO1 (stereo unspecified) | inactive | inactive | inactive | inactive | inactive |  | inactive | inactive | inactive | inactive | 79.6 µM (active) |  | inactive | inactive | inactive |
| CC(=[OH+])/C=C(/C)[O-].CC(=[OH+])/C=C(\C)[O-].CC(=[OH+])/C=C(\C)[O-].[Fe] | inactive | inactive | inactive | inactive | inactive |  | inactive | inactive | inactive |  | inactive | inactive |  | inactive | inactive |
| CCC(C)c1cc(C(C)(C)C)cc(-n2nc3ccccc3n2)c1O (stereo unspecified) | inactive | inactive | inactive | inactive | inactive |  | inactive | inactive | inactive | inactive | inactive |  |  | inactive |  |
